Results taken from ChEMBL document CHEMBL4513216, “Probing the Open Global Health Chemical Diversity Library for Multistage-Active Starting Points for Next-Generation Antimalarials” (ACS Infect Dis, 2020).
Among all 65,000 compounds or so, about 2,100 (3.2%) showed an effect of 50% or more. The median lay at about -52%. The sample as a whole holds a higher share of strong results than the screen did.

Each compound was assayed on Plasmodium falciparum (assay: Screen against P. falciparum Asexual Blood Stage (ABS), at 5uM). Settings: tested at 5 uM.
Type: functional, Dd2

Row | SMILES | INHIBITION
1 | COc1ccc(CN2CCCC(Nc3cccc(F)c3)C2)cc1O (configuration not stated) | 63.3%
2 | CCCc1ccc(C(=O)N2Cc3c(Cn4ccnc4)nn(C)c3C2)cc1 | -64.1%
3 | COc1ccc(C2=Nn3c(CN)nnc3-c3ccccc3C2)cc1 | 64.8%
4 | COCCNC(=O)c1nnc2ccc(N3CCOCC3)cc2n1 | -19.6%
5 | COc1cc(CCC(=O)NCC2CCCN2C)ccc1OCC(F)(F)F (configuration not stated) | 43.4%
6 | CN(C)CCCNC(=O)c1cnc(Cc2ccc(F)cc2)s1 | 27.4%
7 | O=C1N(Cc2cccc(F)c2F)CCCC1(O)CNC1CCCC1 (configuration not stated) | 60.2%
8 | Cc1ccccc1OCn1ccc(C(=O)NCCN2CCOCC2)n1 | -44.8%
9 | COCc1nn(CC2CC2)c2c1CN(Cc1ccco1)CC2 | -53.2%
10 | CC(C)(C)c1nnnn1CC(=O)N(CCC#N)c1ccccc1 | -55.4%
11 | CS(=O)(=O)N1CC2(CCN(CC3CCCCC3)C2)Cc2ccccc21 (configuration not stated) | -36.9%
12 | CC(=O)N(Cc1ncc(C(C)C)o1)C1CCN(Cc2nccn2C)C1 (configuration not stated) | -176%
13 | c1cnc(N2CCC(OCCN3CCCCC3)C2)nc1 (configuration not stated) | -58%
14 | CC(C)CC(=O)N1CC(=O)c2sc(Nc3ccc(F)cc3F)nc2C1 | -30.6%
15 | CCS(=O)(=O)N1CCC2(CC1)CN(CC1CCOC1)c1ccccc12 (configuration not stated) | 23.6%
16 | Clc1cccc(CNc2cnn(CCN3CCCCC3)c2)c1 | 53.3%
17 | COc1cc(CNCc2c(C(C)C)nn(C)c2N(C)C)ccn1 | -67.4%
18 | O=c1occ(CN2CCSCC2)c(O)c1CN1CCCC1 | -7.27%
19 | CN(C)C1CCN(c2cc(-c3ccccc3)nc3ccnn23)C1 (configuration not stated) | 51.3%
20 | CC(C)COc1ccccc1C(N)CC(C)C (configuration not stated) | 28.3%
21 | Nc1ccc(CC2CCCN(Cc3c[nH]cn3)C2)nn1 (configuration not stated) | -87%
22 | CCCn1ncc(CN(Cc2cccnc2)Cc2ccsc2)c1C | -129%

Row | SMILES | INHIBITION
23 | Cc1cncc(C(=O)NCCSCc2cccs2)c1 | -11%
24 | O=C(c1cocn1)N1C[C@H]2CCC[C@@]2(COc2ccccn2)C1 | 52.1%
25 | CC(C)[C@@H]1CN(CCOc2ccc(Cl)cc2)C[C@H]1NS(C)(=O)=O | 45.9%
26 | COCc1nc(CNC(=O)C(C)n2ccnc2C(C)C)no1 (configuration not stated) | -14.3%
27 | CCn1nc(C)c(CN(Cc2ccccn2)Cc2ccccc2Cl)c1C | -33.9%
28 | CS(=O)(=O)N1CCN(C(=O)CCn2cccn2)CC1 | -7.11%
29 | Cn1cnc2c1C(COCC1CC1)CN(C(=O)c1cscn1)C2 (configuration not stated) | -46.3%
30 | COCC1Cn2nnc(-c3cnn(C)c3)c2CN1Cc1ccco1 (configuration not stated) | -88.9%
31 | CN(C)CCN(Cc1ccc(Cl)cc1)C(=O)c1ccncc1 | 53.1%
32 | O=C(c1ccsc1)N1C[C@H]2CCC[C@@]2(COCc2cccnc2)C1 | -29.9%
33 | COc1ccc(NC(C)c2nnnn2-c2ccccc2)cc1F (configuration not stated) | -2.6%
34 | COCC(=O)Nc1ccc(-c2noc([C@@H]3CCCN3C)n2)cn1 | -28.7%
35 | Cc1noc(C(C)C)c1C(=O)NCc1cccc(CN(C)C)c1 | -13.6%
36 | CC(C)CC(=O)N1CCC2(CC1)COCCN2Cc1ccc(F)cc1 | -3.2%
37 | COc1cc2nc(NCc3cc(C)on3)nc(N)c2cc1OC | 61.4%
38 | CC(c1ccc(F)cc1F)N1CCN(CCC(=O)O)CC1 (configuration not stated) | -11.3%
39 | O=C(NCCNc1cc(N2CCCC2)cnn1)Nc1ccccc1F | -93.6%
40 | c1ccc(Cc2noc(CN3CCCCC3Cn3cncn3)n2)cc1 (configuration not stated) | -14.9%
41 | CCC1CN(C(=O)NCc2cccnc2-n2cccn2)CCO1 (configuration not stated) | -88.4%
42 | Cn1cc(CNC(=O)C2CCCN(Cc3cccc(F)c3)C2)cn1 (configuration not stated) | -59.1%
43 | COc1ccc(C[C@H]2CN(C3CCOCC3)CC[C@@H]2OCC2CC2)cc1 | 60.9%
44 | COCC(=O)N1CCC(Oc2cccc(C)c2)CC1 | -127%

Row | SMILES | INHIBITION
45 | COc1c(CNC2CCN(c3ccccn3)CC2)c(C(C)C)nn1C | 1.28%
46 | Cc1ccc(CN2CCN(C(=O)c3ccc(CO)cc3)C(C)C2=O)cc1 (configuration not stated) | -121%
47 | COc1ccc(-c2cc(C3CCNCC3)nc(C)n2)cc1 | -57.7%
48 | O=C(Nc1cccc(F)c1)C1CCCN1c1nccs1 (configuration not stated) | -77.8%
49 | Cc1ccc(-c2cc(CN3CCc4cnc(C)nc4C3)on2)cc1 | -29%
50 | O=C(CCNc1ncccn1)N1CCCC(n2cccn2)C1 (configuration not stated) | -28.6%
51 | O=C(CCc1nccs1)N1CCN(c2ccccn2)CC1 | -127%
52 | Cn1cccc1-c1cc(C(=O)NCCCc2csc(N)n2)[nH]n1 | -75.5%
53 | Cc1ccc(C(=O)NCc2ccnc(N3CCN(C)CC3)c2)cn1 | -38.9%
54 | CSCCc1ccc(NC(=O)NCc2ccnc(N(C)C)c2)cc1 | -46.2%
55 | CC(=O)N1CC2C[C@]2(NC(=O)c2ccco2)C1 (some centres not stated) | 50.3%
56 | Fc1ccccc1-c1nccnc1C1CCCNC1 (configuration not stated) | 10.7%
57 | COCCN(C)C[C@@H]1CCC[C@@H]2CN(c3ncccn3)C[C@@H]21 | 33.9%
58 | Cc1c(CN2CCCC2(C)C(=O)N2CCOCC2)cnn1C (configuration not stated) | -23.9%
59 | c1cnc(N2CCOC3(CCN(CC4CCOC4)CC3)C2)nc1 (configuration not stated) | -13%
60 | CCN(CC)S(=O)(=O)N1CC[C@H](c2ccccc2)[C@H]2NCCCC[C@H]21 | 57.7%
61 | CN(Cc1csc(-c2cnn(C)c2)n1)CC1CCN(CCO)CC1 | -6.54%
62 | O=C(Cn1ccnc1)N1C[C@@H]2CC[C@H](Oc3ccc(Cl)cc3)[C@@H]2C1 | -41.4%
63 | CN(C)C(=O)COCc1cncc2c1CCN(Cc1ccccn1)C2 | 25.8%
64 | CCC(=O)c1ccc(Br)cc1NN1c2cc(Br)ccc2C(=O)C1(C)OC (configuration not stated) | 43.1%
65 | Cc1cc(C(=O)N[C@H]2CN(CCC(N)=O)C[C@@H]2C2CC2)sc1C | -43.8%
66 | CCCc1ncc(CN(CCOC)Cc2cccs2)cn1 | -70.2%

Row | SMILES | INHIBITION
67 | CN(Cc1ccoc1)C(=O)Cn1ncc(N(C)C)cc1=O | -36.7%
68 | CCS(=O)(=O)NC(CCSC)C(=O)Nc1cc(F)ccc1C (configuration not stated) | -26.6%
69 | CCCn1nccc1NC(=O)CN1CCc2cnc(C(C)C)nc2C1 | -4.64%
70 | Cc1cnn(CC(C)NCc2ccc(OCc3cccnc3)cc2)c1 (configuration not stated) | 36.7%
71 | COC1CCN(CCNC(=O)NCC(C)c2cccc(C)c2)CC1 (configuration not stated) | 54.5%
72 | COc1ccc(F)c(CN2CCCC3(CCN(C(=O)CSC)C3)C2)c1 (configuration not stated) | -63.5%
73 | O=C(NCC(O)c1ccc(Cl)c(F)c1)NC1CC=CC1 (configuration not stated) | -14.7%
74 | CC(C)c1nn(C)c(N(C)C)c1CNC1CCc2cc(F)ccc21 (configuration not stated) | 0.843%
75 | O=C(NCCN1CCCCC1)c1cccc(Cl)c1Cl | 50.5%
76 | c1ccc2c(c1)cnn2CCCNC1CCOC2(CCOCC2)C1 (configuration not stated) | 68.9%
77 | Cc1cc2n(n1)CC(CNCc1cnn(-c3ccccc3)c1)CN2 (configuration not stated) | -71.4%
78 | c1ccc(OCCNC2=NCCCN2)cc1 | 16.3%
79 | Cc1nnc2n1CCN(Cc1ncc(-c3ccccc3)o1)C2 | -95.9%
80 | CC(CNC(=O)c1cc(Cl)ccc1F)N1CCCC1 (configuration not stated) | 12.4%
81 | CNC(=O)c1cn2cc(-c3cccc(Cl)c3)n(CC3CC3)c(=O)c2n1 | 19.5%
82 | N[C@H]1CCCN(S(=O)(=O)c2ccc(C(=O)NCC(F)F)cc2)C1 | -117%
83 | N[C@H]1CN(C(=O)c2cnc3cc(Cl)ccc3c2O)C[C@@H]1C1CC1 | -22.9%
84 | Cc1cc(=O)n2nc(Oc3ccc(F)c(F)c3)sc2n1 | -13.2%
85 | Cn1cnc2c1CCN(Cc1csc(-c3ccco3)n1)C2 | 51.3%
86 | Fc1cccc(CNCC2OCCc3cn(CC4CCOCC4)nc32)c1 (configuration not stated) | 17.8%
87 | O=C(C(CNCc1cccnc1)c1ccccc1)N1CCOCC1 (configuration not stated) | -52.2%
88 | CS(=O)(=O)NCCCN1CCCC1c1cccc(Br)c1 (configuration not stated) | 65.4%

Row | SMILES | INHIBITION
89 | Cc1sc2c(C3CCNCC3)nc(Nc3cccc(F)c3)n2c1C | -126%
90 | Cc1csc(CN2CC[C@H]3O[C@H](C(=O)Nc4cccnc4)CC[C@H]32)n1 | -18.1%
91 | CCN(CC1CN(Cc2cccc(C#N)c2)CCO1)c1cccnn1 (configuration not stated) | -83.6%
92 | Cc1ccc(C(=O)NC2CCN(C(=O)Nc3ccncc3)CC2)o1 | -195%
93 | CN(C)C[C@@H]1CN(Cc2ccccc2C#N)C[C@@H]1CO | -47.7%
94 | CSCCCNC(=O)C(c1ccccc1C)N(C)C (configuration not stated) | -35.8%
95 | COCCN1C[C@@H]2CN(c3cc(OC)ncn3)CCC[C@]2(C(=O)O)C1 | -84%
96 | CCN1CCn2c(C)cnc2C12CCN(C(=O)C(C)C)CC2 | -51.6%
97 | CCS(=O)(=O)CC(=O)NC(c1ccccc1)C1CCCC1 (configuration not stated) | -30%
98 | Cc1ccc(CN2CCOCC3(C2)CN(c2ccc(C)s2)C(=O)CO3)o1 (configuration not stated) | -71.8%
99 | CNS(=O)(=O)c1cccc(C(C)NCc2ccc(F)c(F)c2)c1 (configuration not stated) | 11.1%
100 | CN1CCCC1CNC(=O)CCCOc1ccc(I)cc1 (configuration not stated) | 59.8%
101 | Cc1ccc(CN2CC[C@H]3CO[C@H](CN(C)Cc4ccco4)[C@H]3C2)s1 | 58.7%
102 | Cc1ccc(C)n1C(C)C(=O)N1CCCN(Cc2cscn2)CC1 (configuration not stated) | -16.5%
103 | c1cc(CN2CCC3(CCOCC3COCC3CC3)CC2)co1 (configuration not stated) | 14.4%
104 | O=C(N1CCOCC1)N1CCC2(CC1)CN(c1ccccn1)CCO2 | -99.6%
105 | Cc1ccc(C(F)(F)F)cc1C(=O)N[C@H]1CN(CCO)C[C@@H]1C1CC1 | 63.9%
106 | Cc1nc2ccccc2nc1CN1CCCC1c1c(C)nn(C)c1C (configuration not stated) | 58.1%
107 | O=C1NC(c2ccccc2)=N[C@@]12CC[C@@H]1CN(Cc3ccncc3)C[C@@H]12 | 15.3%
